Test results published in the supplement of paper PMC10849652.
Targets with a hit are over-represented here; the source holds about 7,900 in all. About 0.6% of all pairs of compound and target were hits.

Columns and labels:
Test in all cases: log2 fold change, soluble protein after heating vs DMSO (PISA); higher = thermal stabilisation; K562 cells, 10 uM, 30 min; active = over 0.2 and 3.5 SD of the protein, either way, in both replicates (recomputed)
[1] = compound: COC1=CC=C(C=C1)CN2C=CC3=C2C=C(C=C3)C(=O)NO
Outline: (§1)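 K562 cells at 2×10^6 cells/mL were exposed to 10 μM compound for 30 min, then aliquots were heated for 3 min across 48°C-58°C, pooled, and extracted in PBS containing 0.5% NP-40 at 4°C. The supernatant after 21,000xg for 90 min was taken as soluble protein and measured by TMTpro 16plex LC-MS/MS with channel sums equalised. Thermal stability is reported relative to control samples, with values from duplicates. Fold changes are given on a log2 scale.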

[2] = compound: CON(C)C(=O)N1N=C(c2cc(F)ccc2F)S[C@@]1(CCCN)c1ccccc1 [filanesib]
Outline: as §1

[3] = compound: CO[C@H]1C[C@@H]2CC[C@@H](C)[C@@](O)(O2)C(=O)C(=O)N2CCCC[C@H]2C(=O)O[C@H]([C@H](C)C[C@@H]2CC[C@H](n3cnnn3)[C@H](OC)C2)CC(=O)[C@H](C)/C=C(\C)[C@@H](O)[C@@H](OC)C(=O)[C@H](C)C[C@H](C)/C=C/C=C/C=C/1C [zotarolimus]
Outline: as §1

[4] = compound: COc1cc(C(=O)O)ccc1NC(=O)[C@@H]1N[C@@H](CC(C)(C)C)[C@](C#N)(c2ccc(Cl)cc2F)[C@H]1c1cccc(Cl)c1F [idasanutlin]
Outline: as §1

[5] = compound: COc1cc(Nc2ncc3c(n2)-c2ccc(Cl)cc2C(c2c(F)cccc2OC)=NC3)ccc1C(=O)O [alisertib]
Outline: as §1

[6] = compound: COc1cc2nc(-c3cc(F)ccc3O)nc(N[C@@H]3CNC[C@H]3C(C)(C)O)c2cc1OC
Outline: as §1

[7] = compound: COc1cc2ncnc(Nc3ccc(F)c(Cl)c3)c2cc1OCCCN1CCOCC1 [gefitinib]
Outline: as §1

[8] = compound: COc1cccc2cc(-c3nc([C@H]4CC[C@H](C(=O)O)CC4)n4ncnc(N)c34)[nH]c12
Outline: as §1

[9] = compound: CS(=O)(=O)CCNCc1ccc(-c2ccc3ncnc(Nc4ccc(OCc5cccc(F)c5)c(Cl)c4)c3c2)o1 [lapatinib]
Outline: as §1

[10] = compound: CS(=O)(=O)N1CCN(Cc2cc3nc(-c4cccc5[nH]ncc45)nc(N4CCOCC4)c3s2)CC1 [pictilisib]
Outline: as §1

Measured: log2 fold change

GOPC (UniProt Q9HD26)
active: [6] 0.668
inactive: [1] -0.059 | [2] 0.259 | [3] 0.329 | [4] 0.007 | [5] -0.026 | [7] 0.137 | [8] -0.146 | [9] 0.15 | [10] 0.08

FLNA (UniProt P21333)
inactive: [1] 0.042 | [2] 0.026 | [3] 0.043 | [4] -0.066 | [5] 0.036 | [6] 0.039 | [7] 0.03 | [8] -0.095 | [9] -0.049 | [10] 0.031

GTF2H3 (UniProt Q13889)
Sequence of UniProt Q13889 (Q13889 whole entry, looked up): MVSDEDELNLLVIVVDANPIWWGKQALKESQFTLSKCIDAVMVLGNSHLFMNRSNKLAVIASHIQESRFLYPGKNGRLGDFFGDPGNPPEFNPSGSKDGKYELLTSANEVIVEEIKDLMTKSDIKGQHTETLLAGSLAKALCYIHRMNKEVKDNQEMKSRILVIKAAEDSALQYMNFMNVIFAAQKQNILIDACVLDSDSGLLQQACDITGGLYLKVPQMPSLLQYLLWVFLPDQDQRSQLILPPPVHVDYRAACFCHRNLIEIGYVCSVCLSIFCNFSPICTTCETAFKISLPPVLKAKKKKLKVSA
inactive: [1] -0.031 | [2] 0.062 | [3] -0.04 | [4] -0.077 | [5] -0.155 | [6] 0.016 | [7] 0 | [8] 0.041 | [9] 0.056 | [10] -0.089

GPKOW (UniProt Q92917)
inactive: [1] -0.055 | [2] -0.118 | [3] 0.024 | [4] -0.06 | [5] 0.039 | [6] -0.021 | [7] 0.047 | [8] 0.11 | [9] -0.005 | [10] -0.037

GALNT4 (UniProt Q8N4A0)
inactive: [1] -0.029 | [2] 0.066 | [3] -0.017 | [4] -0.099 | [5] -0.015 | [6] 0.011 | [7] 0.025 | [8] 0.025 | [9] -0.028 | [10] 0.172

GLS isoform 3 (UniProt O94925)
Sequence of UniProt O94925 (O94925 whole entry, looked up): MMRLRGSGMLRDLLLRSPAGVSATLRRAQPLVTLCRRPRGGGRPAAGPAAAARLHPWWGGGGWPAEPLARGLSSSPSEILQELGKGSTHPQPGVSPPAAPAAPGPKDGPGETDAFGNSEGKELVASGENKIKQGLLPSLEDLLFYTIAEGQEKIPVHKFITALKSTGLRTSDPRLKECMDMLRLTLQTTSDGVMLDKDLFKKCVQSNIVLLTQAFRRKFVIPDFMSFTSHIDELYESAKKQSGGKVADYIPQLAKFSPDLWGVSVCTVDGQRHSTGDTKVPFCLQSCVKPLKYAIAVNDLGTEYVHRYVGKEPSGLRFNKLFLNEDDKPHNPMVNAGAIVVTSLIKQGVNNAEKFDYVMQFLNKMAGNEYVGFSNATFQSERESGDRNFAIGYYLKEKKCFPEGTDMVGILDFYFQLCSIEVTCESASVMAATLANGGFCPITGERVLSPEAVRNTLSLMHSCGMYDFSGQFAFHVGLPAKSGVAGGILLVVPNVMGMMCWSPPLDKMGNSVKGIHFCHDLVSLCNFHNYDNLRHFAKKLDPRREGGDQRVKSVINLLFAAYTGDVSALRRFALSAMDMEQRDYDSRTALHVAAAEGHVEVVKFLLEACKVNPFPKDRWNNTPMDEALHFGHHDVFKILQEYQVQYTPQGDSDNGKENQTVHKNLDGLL
inactive: [1] -0.021 | [2] -0.029 | [3] 0.008 | [4] -0.26 | [5] -0.003 | [6] 0.216 | [7] 0.041 | [8] 0.031 | [9] 0 | [10] 0.078

HRC (UniProt P23327)
inactive: [1] -0.089 | [2] 0.019 | [3] -0.032 | [4] 0.035 | [5] -0.059 | [6] -0.008 | [7] 0.035 | [8] -0.007 | [9] -0.039 | [10] 0.017

HNRNPF (UniProt P52597)
inactive: [1] 0.059 | [2] -0.03 | [3] 0.046 | [4] 0.073 | [5] 0.03 | [6] -0.036 | [7] -0.034 | [8] -0.026 | [9] 0.008 | [10] -0.088

HEXA (UniProt P06865)
inactive: [1] 0.028 | [2] -0.066 | [3] -0.015 | [4] -0.012 | [5] -0.095 | [6] 0.01 | [7] -0.005 | [8] 0.035 | [9] 0 | [10] 0.03

HSPA8 (UniProt P11142)
Sequence of UniProt P11142 (P11142 whole entry, looked up): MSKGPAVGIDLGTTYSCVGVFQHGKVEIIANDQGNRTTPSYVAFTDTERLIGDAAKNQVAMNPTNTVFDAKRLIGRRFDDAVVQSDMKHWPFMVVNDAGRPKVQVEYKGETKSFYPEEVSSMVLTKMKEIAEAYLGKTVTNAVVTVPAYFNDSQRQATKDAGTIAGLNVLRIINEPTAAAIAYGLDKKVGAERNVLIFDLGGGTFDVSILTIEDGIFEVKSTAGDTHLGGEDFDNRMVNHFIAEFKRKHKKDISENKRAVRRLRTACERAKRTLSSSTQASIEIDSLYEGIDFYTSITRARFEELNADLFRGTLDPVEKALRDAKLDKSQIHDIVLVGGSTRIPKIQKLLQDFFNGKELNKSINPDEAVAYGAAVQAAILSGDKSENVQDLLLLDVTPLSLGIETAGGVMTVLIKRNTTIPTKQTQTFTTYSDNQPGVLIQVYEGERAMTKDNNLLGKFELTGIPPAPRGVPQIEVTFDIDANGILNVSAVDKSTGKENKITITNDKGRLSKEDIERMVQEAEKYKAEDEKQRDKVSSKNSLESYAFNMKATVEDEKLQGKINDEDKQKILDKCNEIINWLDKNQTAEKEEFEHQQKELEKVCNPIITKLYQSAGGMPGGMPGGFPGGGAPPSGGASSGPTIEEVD
inactive: [1] -0.008 | [2] -0.035 | [3] 0.005 | [4] 0.018 | [5] -0.036 | [6] -0.004 | [7] 0.018 | [8] -0.012 | [9] -0.018 | [10] -0.039

GALNT2 (UniProt Q10471)
Sequence of UniProt Q10471 (Q10471 whole entry, looked up): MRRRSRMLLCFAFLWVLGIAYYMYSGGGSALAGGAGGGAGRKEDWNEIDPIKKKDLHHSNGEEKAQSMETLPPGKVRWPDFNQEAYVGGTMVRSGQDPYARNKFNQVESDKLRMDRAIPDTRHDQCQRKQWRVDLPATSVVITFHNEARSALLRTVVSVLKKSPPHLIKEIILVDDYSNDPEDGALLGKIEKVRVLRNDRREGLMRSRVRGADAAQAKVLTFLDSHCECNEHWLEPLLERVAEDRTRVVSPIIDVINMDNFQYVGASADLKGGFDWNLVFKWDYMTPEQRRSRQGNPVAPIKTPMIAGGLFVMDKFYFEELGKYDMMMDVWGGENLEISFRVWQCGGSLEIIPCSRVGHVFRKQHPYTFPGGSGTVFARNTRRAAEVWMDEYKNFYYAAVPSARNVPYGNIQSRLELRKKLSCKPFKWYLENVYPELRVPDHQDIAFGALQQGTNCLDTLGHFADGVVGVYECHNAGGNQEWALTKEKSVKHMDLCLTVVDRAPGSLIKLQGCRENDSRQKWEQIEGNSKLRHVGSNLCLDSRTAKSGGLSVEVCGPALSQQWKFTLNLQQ
inactive: [1] 0.018 | [2] -0.025 | [3] 0.043 | [4] -0.065 | [5] -0.03 | [6] -0.042 | [7] 0.059 | [8] -0.012 | [9] 0.036 | [10] -0.01

FBXO3 (UniProt Q9UK99)
Sequence of UniProt Q9UK99 (Q9UK99 whole entry, looked up): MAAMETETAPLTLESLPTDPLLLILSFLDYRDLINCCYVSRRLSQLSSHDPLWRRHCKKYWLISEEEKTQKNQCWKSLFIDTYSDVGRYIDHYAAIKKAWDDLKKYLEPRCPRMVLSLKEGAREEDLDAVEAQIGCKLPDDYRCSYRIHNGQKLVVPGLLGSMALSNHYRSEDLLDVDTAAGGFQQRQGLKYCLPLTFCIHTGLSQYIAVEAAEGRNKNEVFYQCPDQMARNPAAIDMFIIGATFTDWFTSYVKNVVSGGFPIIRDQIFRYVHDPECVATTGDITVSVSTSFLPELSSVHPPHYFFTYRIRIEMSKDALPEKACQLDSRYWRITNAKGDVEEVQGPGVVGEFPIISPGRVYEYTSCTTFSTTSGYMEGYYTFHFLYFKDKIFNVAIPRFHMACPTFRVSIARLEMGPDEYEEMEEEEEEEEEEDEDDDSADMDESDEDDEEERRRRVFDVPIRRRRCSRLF
inactive: [1] 0.011 | [2] -0.053 | [3] -0.022 | [4] 0.032 | [5] -0.071 | [6] -0.013 | [7] 0.011 | [8] 0.025 | [9] 0.028 | [10] -0.023

GAPVD1 isoform 6 (UniProt Q14C86)
inactive: [1] 0.003 | [2] 0.033 | [3] 0.055 | [4] -0.021 | [5] 0.047 | [6] -0.048 | [7] -0.013 | [8] -0.068 | [9] 0.041 | [10] -0.025

HDAC2 (UniProt Q92769)
inactive: [1] -0.144 | [2] 0.029 | [3] 0.008 | [4] 0.008 | [5] -0.041 | [6] 0 | [7] 0.007 | [8] 0.017 | [9] 0.063 | [10] 0.024

GNB2 (UniProt P62879)
inactive: [1] -0.051 | [2] 0.034 | [3] -0.006 | [4] -0.058 | [5] -0.068 | [6] 0.089 | [7] 0.085 | [8] -0.071 | [9] 0 | [10] 0.13

GLUL (UniProt P15104)
inactive: [1] 0.11 | [2] 0.002 | [3] -0.154 | [4] 0.032 | [5] -0.013 | [6] -0.061 | [7] 0.01 | [9] -0.032 | [10] -0.001
active: [8] -0.225

HDDC2 (UniProt Q7Z4H3)
inactive: [1] -0.098 | [2] -0.037 | [3] 0.049 | [4] -0.068 | [5] 0.04 | [6] -0.05 | [7] -0.022 | [8] 0.068 | [9] 0.037 | [10] 0.064

GAK (UniProt O14976)
inactive: [1] -0.013 | [2] 0.024 | [3] 0.033 | [4] -0.748 | [5] -0.025 | [6] 1.44 | [7] 0.84 | [8] -0.107 | [9] 0.143 | [10] 0.226

HMG20A (UniProt Q9NP66)
inactive: [1] -0.045 | [2] 0.05 | [3] 0.078 | [4] -0.21 | [5] -0.016 | [6] 0.147 | [7] 0.065 | [8] -0.021 | [9] -0.088 | [10] 0.145

FRA10AC1 isoform 3 (UniProt Q70Z53)
inactive: [1] -0.022 | [2] 0.179 | [3] -0.049 | [4] -0.319 | [5] -0.033 | [6] 0.068 | [7] 0 | [8] -0.005 | [9] -0.064 | [10] -0.11

GABPA (UniProt Q06546)
inactive: [1] 0.01 | [2] -0.111 | [3] 0.063 | [4] -0.025 | [5] -0.002 | [6] -0.134 | [7] 0.032 | [8] 0.029 | [9] 0.048 | [10] 0.02

HDGFL2 (UniProt Q7Z4V5)
Sequence of UniProt Q7Z4V5 (Q7Z4V5 whole entry, looked up): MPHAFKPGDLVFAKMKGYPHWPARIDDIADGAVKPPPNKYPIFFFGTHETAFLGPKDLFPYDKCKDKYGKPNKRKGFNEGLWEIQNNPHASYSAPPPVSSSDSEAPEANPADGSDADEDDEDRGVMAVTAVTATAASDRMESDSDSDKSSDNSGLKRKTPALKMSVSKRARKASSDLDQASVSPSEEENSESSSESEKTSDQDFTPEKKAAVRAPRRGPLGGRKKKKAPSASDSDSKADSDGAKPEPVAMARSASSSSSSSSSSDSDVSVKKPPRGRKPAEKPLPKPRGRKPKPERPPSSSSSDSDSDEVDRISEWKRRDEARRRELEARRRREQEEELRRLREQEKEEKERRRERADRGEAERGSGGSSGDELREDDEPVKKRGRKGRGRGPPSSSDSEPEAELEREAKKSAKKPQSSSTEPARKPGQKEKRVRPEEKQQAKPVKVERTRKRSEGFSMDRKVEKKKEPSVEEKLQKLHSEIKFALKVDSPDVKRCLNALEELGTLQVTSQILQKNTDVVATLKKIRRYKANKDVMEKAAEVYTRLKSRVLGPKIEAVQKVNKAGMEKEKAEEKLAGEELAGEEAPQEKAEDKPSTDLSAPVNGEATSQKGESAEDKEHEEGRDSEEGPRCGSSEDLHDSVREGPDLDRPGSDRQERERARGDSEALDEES
inactive: [1] 0.032 | [2] 0.056 | [3] -0.025 | [4] 0.012 | [5] -0.051 | [6] -0.013 | [7] 0.025 | [8] 0.04 | [9] -0.019 | [10] -0.004

GUK1 isoform 2 (UniProt Q16774)
inactive: [1] 0.215 | [2] -0.005 | [3] 0.022 | [4] -0.04 | [5] -0.048 | [6] 0.155 | [7] -0.05 | [8] -0.019 | [9] -0.001 | [10] 0.017

FECH isoform 2 (UniProt P22830)
Sequence of UniProt P22830 (P22830 whole entry, looked up): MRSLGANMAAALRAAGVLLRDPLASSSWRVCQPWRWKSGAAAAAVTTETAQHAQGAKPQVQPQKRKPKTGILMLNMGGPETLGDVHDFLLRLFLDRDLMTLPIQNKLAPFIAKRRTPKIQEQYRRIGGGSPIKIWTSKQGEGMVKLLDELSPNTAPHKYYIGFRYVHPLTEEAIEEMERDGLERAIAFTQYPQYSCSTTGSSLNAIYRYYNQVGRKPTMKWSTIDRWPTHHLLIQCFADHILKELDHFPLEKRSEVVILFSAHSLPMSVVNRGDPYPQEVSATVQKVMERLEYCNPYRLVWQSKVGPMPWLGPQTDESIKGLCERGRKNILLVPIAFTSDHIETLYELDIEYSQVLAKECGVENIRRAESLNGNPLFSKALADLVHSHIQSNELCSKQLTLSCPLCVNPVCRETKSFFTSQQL
inactive: [1] 0.159 | [2] -0.188 | [3] 0.082 | [4] -0.127 | [5] -0.185 | [6] 0.363 | [7] 0.153 | [8] 0.062 | [9] 0.269 | [10] 0.396

GLB1 (UniProt P16278)
Sequence of UniProt P16278 (P16278 whole entry, looked up): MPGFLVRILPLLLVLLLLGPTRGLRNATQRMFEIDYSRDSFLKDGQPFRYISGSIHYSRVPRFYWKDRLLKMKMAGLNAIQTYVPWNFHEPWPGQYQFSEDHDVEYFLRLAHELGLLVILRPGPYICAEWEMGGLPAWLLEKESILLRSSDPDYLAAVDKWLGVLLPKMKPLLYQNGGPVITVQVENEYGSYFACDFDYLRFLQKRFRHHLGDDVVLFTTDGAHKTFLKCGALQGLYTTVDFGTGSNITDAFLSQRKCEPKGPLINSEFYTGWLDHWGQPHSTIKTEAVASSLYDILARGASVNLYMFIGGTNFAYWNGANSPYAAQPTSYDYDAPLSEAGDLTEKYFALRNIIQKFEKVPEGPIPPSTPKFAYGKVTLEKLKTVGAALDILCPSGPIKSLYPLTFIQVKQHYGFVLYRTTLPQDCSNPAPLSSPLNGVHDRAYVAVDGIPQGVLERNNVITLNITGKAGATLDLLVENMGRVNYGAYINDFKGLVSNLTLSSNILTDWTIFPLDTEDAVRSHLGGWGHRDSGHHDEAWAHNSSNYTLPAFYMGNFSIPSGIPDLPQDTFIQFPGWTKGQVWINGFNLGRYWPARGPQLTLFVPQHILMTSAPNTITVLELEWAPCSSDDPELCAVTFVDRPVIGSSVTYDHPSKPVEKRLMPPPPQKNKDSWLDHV
inactive: [1] 0.002 | [2] -0.033 | [3] 0.009 | [4] -0.015 | [5] -0.078 | [6] -0.015 | [7] 0.031 | [8] 0.045 | [9] 0.024 | [10] 0.006

GALNT11 (UniProt Q8NCW6)
inactive: [1] -0.012 | [2] -0.028 | [3] -0.019 | [4] -0.042 | [5] 0 | [6] 0.052 | [7] 0.013 | [8] 0.062 | [9] -0.011 | [10] 0.026

FDPS (UniProt P14324)
Sequence of UniProt P14324 (P14324 whole entry, looked up): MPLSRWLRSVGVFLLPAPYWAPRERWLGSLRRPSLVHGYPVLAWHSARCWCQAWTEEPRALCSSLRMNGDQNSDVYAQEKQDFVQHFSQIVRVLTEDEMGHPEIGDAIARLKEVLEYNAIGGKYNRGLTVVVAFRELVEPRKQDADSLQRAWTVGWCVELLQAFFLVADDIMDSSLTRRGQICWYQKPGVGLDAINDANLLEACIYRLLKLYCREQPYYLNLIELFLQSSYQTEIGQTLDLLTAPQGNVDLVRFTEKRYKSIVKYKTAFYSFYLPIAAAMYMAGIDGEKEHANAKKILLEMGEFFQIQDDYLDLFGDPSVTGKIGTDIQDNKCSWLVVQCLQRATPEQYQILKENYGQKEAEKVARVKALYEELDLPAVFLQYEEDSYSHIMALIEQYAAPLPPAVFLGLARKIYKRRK
inactive: [1] 0.048 | [2] -0.246 | [3] 0.019 | [4] -0.063 | [5] 0.066 | [6] 0.118 | [7] -0.047 | [8] 0.009 | [9] -0.018 | [10] -0.076

FKBP3 (UniProt Q00688)
inactive: [1] 0.219 | [2] -0.04 | [4] -0.015 | [5] -0.052 | [6] 0.047 | [7] -0.023 | [8] 0 | [9] -0.029 | [10] 0.004
active: [3] 0.354

GALNT1 (UniProt Q10472)
inactive: [1] 0.224 | [2] 0.058 | [3] 0.005 | [4] -0.033 | [5] 0.047 | [6] 0.044 | [7] 0.066 | [8] 0.034 | [9] 0 | [10] 0.023

GATA1 (UniProt P15976)
inactive: [1] -0.023 | [2] 0.001 | [3] -0.05 | [4] -0.034 | [5] 0.02 | [6] 0.07 | [7] 0.014 | [8] -0.087 | [9] 0.008 | [10] -0.021
